# What was measured:
# Test in all cases: PBM binding z-score (relative to random genomic background probes); higher = stronger binding; sequences stand for … in GC…GCGATTGACAGCGTAGAATGAAGG
# [1] = test system: RARb homodimer (NR concentration 270 nM)
# How it was run: (§1)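 Antibodies against each partner of ligand-free nuclear receptor dimers (one per run) detected binding on custom Agilent 4×180K protein-binding microarrays after 1 h incubation. The double-stranded probes had 34-nt variable regions carrying direct-repeat seeds, single-nucleotide variants, half-site ablations and random human genomic background sequences. Binding z-scores, from regression-normalized fluorescence, use the random background probes as reference.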
# [2] = test system: RARg:RXRa (NR concentration 270 nM, RXRa partner concentration 90 nM)
# How it was run: as §1
# [3] = test system: RARg homodimer (NR concentration 270 nM)
# How it was run: as §1
# [4] = test system: RXRa DBDmut IVT, anti-RXR (DBD mutation: RXRa K156A/R161A, NR concentration 90 nM)
# How it was run: as §1
# [5] = test system: RXRa homodimer (NR concentration 180 nM)
# How it was run: as §1
# [6] = test system: THRa:RXRa (NR concentration 90 nM, RXRa partner concentration 90 nM)
# How it was run: as §1
# [7] = test system: THRa homodimer (NR concentration 90 nM)
# How it was run: as §1
# [8] = test system: VDR:RXRa (NR concentration 270 nM, RXRa partner concentration 90 nM)
# How it was run: as §1
# [9] = test system: VDR homodimer (NR concentration 270 nM)
# How it was run: as §1
Sequence,PBM binding z-score [1],PBM binding z-score [2],PBM binding z-score [3],PBM binding z-score [4],PBM binding z-score [5],PBM binding z-score [6],PBM binding z-score [7],PBM binding z-score [8],PBM binding z-score [9]
ACTTTTAGTTGAGACGAGGGCAACCGATAGGTTG,1.35,0.942,1.03,0.926,0.7,2.53,0.433,0.832,1.02
CCTTACGGGTCAAGTTTATAGCACGGGTGGTACG,3.32,5.13,4.78,2.07,5.03,2.56,0.164,3.9,3.09
CAAACTAGGTCGCAGAGGTCAAAGTCCGTGCGTA,4.96,6.18,5.62,2.9,6.96,4.19,1.67,7.14,5.86
TGAATGAGGTTATAAGATCAGGGCACGTTGCAAA,1.02,1.74,1.28,0.591,2.05,2.4,0.785,1.21,0.892
ACTATTAGTTGAGACGCGGGCAACCGATAGGTTG,-0.0528,0.00918,0.268,0.153,-0.256,-0.0691,-0.769,-0.235,0.135
TCTCGGAGGAGACGAAGGTCAGAGCTTTCCAGAG,2.74,1.88,1.77,-0.234,1.63,1.11,-0.507,0.483,-0.413
CCTAGTTGGTTAGGAGGTCACACACCGGATATGA,3.78,4.04,3.53,0.861,3.97,3.42,2.5,3.56,3.06
TAGCCTAGGTCATGAGGGCCAGTATAGTGTCGGC,3.01,4.06,4.57,0.234,3.23,3.04,0.958,3.51,0.404
TCATATAGGTAAAGATGAAAGTCGAACGATATGA,-0.846,0.547,0.586,0.337,0.56,-0.225,-1.11,0.437,-0.391
AGTTAAAGTTCATCTAGGTAACGTAAGATATGCT,3.84,5.06,5.65,4.63,4.14,3.21,0.583,4.42,5.32
CCTGCTAGGTCACTGGTCAGCTAAAGCAGCTCGC,3.08,3.82,4.65,1.68,2.59,2.7,0.97,1.39,0.123
CCTACTGGGGCAAGGTCATTGATCAGTCAAAGCA,3.3,4.12,3.61,1.28,3.54,3.25,1.6,–,3.27
CTCGAAAGGCCGGTTGAGGTGAGTATACGGATAA,0.451,0.273,0.383,-0.239,-0.037,3.54,0.438,-0.304,-0.821
CGTCCAAGGTCAGAGAGGTAAGTGAATGCCGAGT,3.27,4.7,5.39,2.67,3.85,3.5,1.8,4.27,1.71
ATCTCTAGGTAAAATTCAGTGAAAGATCGATAGA,-0.326,0.344,0.677,0.391,0.121,0.32,0.151,0.35,0.281
GCGTGTAGATCAAGGTTAAGAAAGACTAAGCTAA,0.225,0.354,0.289,-0.253,0.772,1.54,-0.256,0.0899,-0.286
CCTACTGGCCCACGAAAGGTCATTGATTCAGTGA,4.47,4.32,3.95,0.693,4.79,3.02,1.16,3.74,2.69
CCGACTGGGGCAGAAAGGTTACCAGACCATCCGG,2.18,1.75,1.28,-0.651,1.71,0.99,-0.742,0.696,-0.568
TAGCCTAGGCCAGATCGGGCCAGTATACGCTATA,-0.577,-0.451,-0.0912,-1.32,-0.625,0.522,-0.893,-0.802,-0.924
AGAACGAGGGCAATGACTTGATAGCACGGGTGGC,1.08,1.18,1.67,1.64,1.08,0.826,0.042,0.34,0.435
TCTTGTAGATCAAGCAGGTTAAAAAAGCCTGAGT,0.112,0.141,-0.124,0.493,0.566,0.589,-0.577,1.04,0.272
CGTCCAAGGTTAATGCTAGGTCAGTGAAAGCATT,3.14,4.63,2.64,1.27,1.78,3.44,1.31,1.86,0.435
TCTAGTTGGTCACGGAGGTAACACACGACGGGTA,1.39,1.24,1.7,0.681,1.04,1.12,0.797,1.03,0.198
TCTTGTAGATTAAAGGTTAAGAAAGCCGAAGCCT,1.05,1.04,0.588,0.892,1.99,1.09,-0.228,1.09,0.123
GGAACGAGGGCAAAGTTGATAGGATCTGTCGACG,1.32,2.19,1.89,2.92,2.12,1.36,-0.0299,1.37,1.34
CCTACTGGGCCATTCAGTGGTCATTGATCATATG,0.199,0.241,0.159,-0.408,-0.279,-0.329,-0.878,-0.487,-0.288
CCTACTGGGCCACGAAAGGTCAATGATTCAGTGA,4.81,4.94,4.64,0.165,4.81,3.66,0.66,3.4,0.883
ATATGTAGGTTAAGGGTCATTAAGGTTGGTTCGC,4.07,4.66,3.54,1.78,5.92,3.48,1.58,–,3.96

Sequence,PBM binding z-score [1],PBM binding z-score [2],PBM binding z-score [3],PBM binding z-score [4],PBM binding z-score [5],PBM binding z-score [6],PBM binding z-score [7],PBM binding z-score [8],PBM binding z-score [9]
TAGCCTAGGTCATTCAGGGACCAGTATAGAAAGC,2.63,3.94,4.11,1.43,2.72,4.26,0.615,–,1.19
TGAACGAGGTTAAAGATCAGGGAACGTGGCGTCG,0.576,2.39,1.35,0.835,3.89,2.04,-0.132,–,0.34
TCGAGTAGGTTACGGGCATTCAGAATGGCGTCGA,0.362,0.594,0.594,-0.00223,0.855,0.116,-0.913,–,-0.716
ACTTACGGGTCAACGAGGTTAGAGCACGCGTATA,3.62,5.52,5.15,2.34,5.87,3.7,0.878,–,2.6
ATCTCTAGGCAACAAGTTCAGTGAAAGAGAGGAC,1.5,0.455,0.889,0.344,0.308,0.961,0.49,–,2.1
AGTCAAAGTTCAGAACGAGGTAACGTAAAGCACG,2.66,4.62,4.15,3.09,2.76,3.63,0.7,–,1.94
ACTAGCAGGCCCAGGGTCACTCAAGATTAGTCCG,2.58,2.39,2.01,-0.284,2.78,2.73,1.17,–,1.14
ATTTCTAGGTAAAAGTTCAGTGAATCCCGAGGAT,2.3,2.15,2.03,1.21,1.88,1.64,0.543,–,2.1
AGAATGAGGTTATACGAAGATCAGGGAAGAAAGT,0.559,1.71,1,1.38,2.09,2.01,0.403,–,0.752
TAGCCTAGGTCAGATCGGGCCACTATACGCTATA,2.48,2.78,3.37,-0.221,1.48,4.72,0.493,–,0.0583
GGAACGAGGGCAACGTTGATAGCATCTGTCGACG,0.961,1.37,1.79,1.56,0.986,0.981,-0.186,–,-0.00307
ATCTCTAGGTAAAGGTAGTTCAGTGAATGCAAAT,0.964,0.44,0.605,0.345,0.164,1.21,0.679,–,1.12
TGAATGAGTTTATAAGATCAGGGAACGTTGCAAA,-0.48,0.181,0.344,3,0.0895,0.0488,-0.207,–,2.37
CCTACTGGGCCACGAAAGGTCATCGATTCAGTGA,4.88,5.15,4.75,0.398,5.62,4,1.08,–,1.56
AGAATGAGGTTATACGTAGATCAGGGTAGAAAGT,1.33,1.82,1.34,1.81,2.24,2.42,0.874,–,1.21
TAGCCTAGGTCATTCGGGGGCCAGTATAGAAAGC,3.39,6.55,5.25,2.13,3.58,4.17,1.48,–,2.32
CCTACTGGGGCATTCAGAGGTCATTGATCATATG,4.07,5.17,3.71,0.683,3.72,3.43,1.19,–,3.38
TCATATTGGTAAATGCTAGGTGAAAGTCCGATCT,0.619,0.03,0.0161,1.7,0.255,0.808,0.878,–,0.578
CCGACTGGGGCAAGGTTATCATAACGCACAGCCA,1.27,1.03,1.08,0.0521,1.12,1,0.224,–,0.128
ACAGACAGGTGATGCAGGTAACTCAGGCTATCAT,0.184,0.124,0.379,-0.176,0.354,0.549,-0.0382,–,-0.22
CAATCTAGGTCAAGAGGTCAAAGTCCGCTTCCCG,5.66,8.19,7.48,2.79,8.19,4.5,2.95,–,5.19
AATTACGGGTCAACGAGGTTATAGCACGCGTATA,3.63,5.71,4.88,2.47,6.2,4.18,1.16,–,4.13
ATCGAAAGGTCGGGGTGAGTATAGAGAAAGGGAA,2.88,3.7,3.63,1.78,3.77,3.06,1.35,–,1.52
TCTTATAGATCAGCAGGTTAAGAAAGCTGGCCAA,-0.092,0.0544,-0.0955,0.704,0.376,0.0186,-0.656,–,-0.144
GGTACAGGGTCAAGGCCAGAGTACGCGTATTGAT,3.76,5.41,5.03,1.78,5.91,3.58,1.26,–,2.94
ATCGAAAGGTCGACGGGGTGAGTATACACCGTTT,3.14,4.6,4.63,1.61,5.07,3.57,0.568,–,1.7
CCTAGCATGCCAATCTGGGTCACTCAAGGCTTGA,1.86,0.768,0.691,0.255,0.917,2.93,0.266,–,-0.104

# Source: the supplement of paper PMC6555819
